Results filed as inconclusive are left out. Values without a mark were called inactive. Calls of active or inactive are those of the source. Calls follow the shape of the dose curve; as a rule, active = well fitted curve in the direction sought with a large enough effect in the repeat runs; inconclusive = weak or mixed curves; inactive = no such curve, though single readings can be large; an effect the other way counts as inactive or inconclusive.

The results in this text go back to PubChem BioAssay (Tox21).

The target in test [1] is Cytochrome P450 2D6 (Homo sapiens) (UniProt P10635). Description: Cytochrome P450 Family 2 Subfamily D Member 6 (CYP2D6) small molecule antagonists: luciferase reporter qHTS assay (AID 1671196). Also: nearly all actives have a fitted effect of over 50% in size. Also: potency is read from the fitted curve at half-maximal effect. As to activity change, negative = inhibition: series mostly up to about 120 µM. A digest of the protocol: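 Each well received CYP2D6 with its proluciferin substrate and chemical, sat 10 min, then got NADPH regeneration solution for 1 h at room temperature. Luminescence in RLU served as the activity measure.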

Test [2] deals with Cytochrome P450 2C19 (Homo sapiens) (UniProt P33261). Description: Cytochrome P450 Family 2 Subfamily C Member 19 (CYP2C19) small molecule antagonists: luciferase reporter qHTS assay (AID 1671197). Also: nearly all actives have a fitted effect of over 65% in size. Also: potency is read from the fitted curve at half-maximal effect. As to activity change, negative = inhibition: series mostly up to about 120 µM. A digest of the protocol: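 Quantitative high-throughput screen of the Tox21 library using CYP2C19 with proluciferin substrate. Reaction: NADPH regeneration, 37C, 1 h, after 10 min compound preincubation at room temperature. Readout: luminescence.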

For test [3], the target named is Cytochrome P450 2C9 (Homo sapiens) (UniProt P11712). As to the kind of experiment: Cytochrome P450 Family 2 Subfamily C Member 9 (CYP2C9) small molecule antagonists: luciferase reporter qHTS assay (AID 1671198). Also: nearly all actives have a fitted effect of over 50% in size. Also: potency is read from the fitted curve at half-maximal effect. As to activity change, negative = inhibition: series mostly up to about 120 µM. A digest of the protocol: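 CYP2C9 activity was measured with a P450-Glo proluciferin substrate. Enzyme–substrate mix was held with compound for 10 min at room temperature, then NADPH regeneration solution was added for 1 h at 37C. Luciferin product was read as luminescence.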

In test [4] the target is Cytochrome P450 1A2 (Homo sapiens) (UniProt P05177). Description: Cytochrome P450 Family 1 Subfamily A Member 2 (CYP1A2) small molecule antagonists: luciferase reporter qHTS assay (AID 1671199). Also: nearly all actives have a fitted effect of over 50% in size. Also: potency is read from the fitted curve at half-maximal effect. As to activity change, negative = inhibition: series mostly up to about 120 µM. A digest of the protocol:
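Enzymatic CYP1A2 assay, human, luminescent: 10 min compound–enzyme–substrate preincubation, 1 h NADPH-dependent turnover, 20 min detection step, room temperature throughout. Reduced light indicates lower CYP1A2 activity.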

The target of test [5] is Cytochrome P450 3A4 (Homo sapiens) (UniProt P08684). As to the kind of experiment: Cytochrome P450 Family 3 Subfamily A Member 4 (CYP3A4) small molecule antagonists: luciferase reporter qHTS assay (AID 1671201). Also: nearly all actives have a fitted effect of over 50% in size. Also: potency is read from the fitted curve at half-maximal effect. As to activity change, negative = inhibition: series mostly up to about 120 µM. A digest of the protocol: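 Luminescent readout (RLU) proportional to CYP3A4 activity, from luciferin generated off a proluciferin substrate. Enzyme–substrate mix plus compound 10 min at room temp, NADPH regeneration 1 h, detection reagent 20 min.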

Test [6] addresses Voltage-gated inwardly rectifying potassium channel KCNH2 (Homo sapiens) (UniProt Q12809). Description: Human Ether-a-go-go-Related Gene (hERG) channel small molecule antagonists: fluorescence cell-based qHTS assay (AID 1671200). A digest of the protocol:
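Read-out: thallium influx as a surrogate for potassium, tracked as fluorescence (480 nm ex/540 nm em) every second for 2 min after Stimulus Buffer addition in dye-loaded hERG-U2OS cells.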
% is scaled to controls: 0 for no effect and ±100 for the full control effect.

Voltage-gated inwardly rectifying potassium channel KCNH2 (Homo sapiens), sequence (Q12809 whole entry, looked up): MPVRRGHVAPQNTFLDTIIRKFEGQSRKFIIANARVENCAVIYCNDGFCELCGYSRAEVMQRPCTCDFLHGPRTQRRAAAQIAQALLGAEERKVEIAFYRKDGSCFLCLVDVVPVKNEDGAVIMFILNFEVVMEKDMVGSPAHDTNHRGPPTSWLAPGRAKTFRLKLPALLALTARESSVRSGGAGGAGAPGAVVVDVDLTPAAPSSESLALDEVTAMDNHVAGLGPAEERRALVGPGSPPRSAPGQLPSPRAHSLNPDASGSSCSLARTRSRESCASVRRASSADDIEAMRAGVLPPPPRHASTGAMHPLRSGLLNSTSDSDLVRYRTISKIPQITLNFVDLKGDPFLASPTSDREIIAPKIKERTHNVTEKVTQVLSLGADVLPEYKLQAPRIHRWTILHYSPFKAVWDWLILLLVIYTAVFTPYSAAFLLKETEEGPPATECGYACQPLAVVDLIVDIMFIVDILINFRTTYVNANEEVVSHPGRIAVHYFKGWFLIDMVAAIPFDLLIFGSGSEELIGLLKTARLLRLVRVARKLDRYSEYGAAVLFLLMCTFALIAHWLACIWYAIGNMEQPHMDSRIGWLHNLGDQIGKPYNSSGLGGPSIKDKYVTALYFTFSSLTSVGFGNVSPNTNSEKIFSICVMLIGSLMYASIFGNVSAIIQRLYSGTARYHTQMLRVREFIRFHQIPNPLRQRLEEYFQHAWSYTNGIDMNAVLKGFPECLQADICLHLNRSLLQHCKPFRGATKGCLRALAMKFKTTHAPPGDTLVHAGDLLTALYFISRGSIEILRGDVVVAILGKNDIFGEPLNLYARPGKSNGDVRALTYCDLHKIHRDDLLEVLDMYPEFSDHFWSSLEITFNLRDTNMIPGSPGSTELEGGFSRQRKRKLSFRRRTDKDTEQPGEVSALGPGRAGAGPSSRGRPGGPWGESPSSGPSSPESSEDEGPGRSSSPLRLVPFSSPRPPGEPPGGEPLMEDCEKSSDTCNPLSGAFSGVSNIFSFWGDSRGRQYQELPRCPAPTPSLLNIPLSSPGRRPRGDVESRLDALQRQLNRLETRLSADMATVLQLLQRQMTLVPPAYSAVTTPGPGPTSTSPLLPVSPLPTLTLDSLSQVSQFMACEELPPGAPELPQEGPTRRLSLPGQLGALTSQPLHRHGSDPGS
Cytochrome P450 2D6 (Homo sapiens), sequence (P10635 whole entry, looked up): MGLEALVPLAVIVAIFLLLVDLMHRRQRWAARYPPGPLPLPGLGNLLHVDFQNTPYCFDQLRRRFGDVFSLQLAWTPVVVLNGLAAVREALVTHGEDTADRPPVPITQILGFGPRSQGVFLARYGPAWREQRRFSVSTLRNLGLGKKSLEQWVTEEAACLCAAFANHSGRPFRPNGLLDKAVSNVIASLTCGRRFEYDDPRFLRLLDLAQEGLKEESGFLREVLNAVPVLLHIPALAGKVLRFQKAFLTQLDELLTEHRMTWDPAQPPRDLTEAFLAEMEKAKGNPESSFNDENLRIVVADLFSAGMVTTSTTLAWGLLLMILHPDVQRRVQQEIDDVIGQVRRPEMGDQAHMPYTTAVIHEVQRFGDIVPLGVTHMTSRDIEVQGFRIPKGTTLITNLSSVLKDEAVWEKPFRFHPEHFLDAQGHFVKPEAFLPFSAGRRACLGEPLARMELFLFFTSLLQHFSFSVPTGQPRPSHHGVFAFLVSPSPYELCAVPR
Cytochrome P450 1A2 (Homo sapiens), sequence (P05177 whole entry, looked up): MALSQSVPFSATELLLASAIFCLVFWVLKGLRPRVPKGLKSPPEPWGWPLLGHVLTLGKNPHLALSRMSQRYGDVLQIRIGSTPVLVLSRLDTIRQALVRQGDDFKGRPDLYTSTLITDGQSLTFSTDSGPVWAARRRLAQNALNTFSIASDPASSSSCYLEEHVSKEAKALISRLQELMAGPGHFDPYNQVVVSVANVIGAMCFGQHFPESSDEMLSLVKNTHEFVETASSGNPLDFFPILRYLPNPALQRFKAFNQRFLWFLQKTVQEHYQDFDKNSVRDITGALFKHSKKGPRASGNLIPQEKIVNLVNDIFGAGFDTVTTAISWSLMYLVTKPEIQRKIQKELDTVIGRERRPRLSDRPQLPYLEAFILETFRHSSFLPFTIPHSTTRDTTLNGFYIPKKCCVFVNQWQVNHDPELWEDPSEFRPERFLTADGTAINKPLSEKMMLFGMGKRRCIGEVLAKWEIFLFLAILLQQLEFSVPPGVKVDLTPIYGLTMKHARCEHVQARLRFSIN
Cytochrome P450 2C19 (Homo sapiens), sequence (P33261 whole entry, looked up): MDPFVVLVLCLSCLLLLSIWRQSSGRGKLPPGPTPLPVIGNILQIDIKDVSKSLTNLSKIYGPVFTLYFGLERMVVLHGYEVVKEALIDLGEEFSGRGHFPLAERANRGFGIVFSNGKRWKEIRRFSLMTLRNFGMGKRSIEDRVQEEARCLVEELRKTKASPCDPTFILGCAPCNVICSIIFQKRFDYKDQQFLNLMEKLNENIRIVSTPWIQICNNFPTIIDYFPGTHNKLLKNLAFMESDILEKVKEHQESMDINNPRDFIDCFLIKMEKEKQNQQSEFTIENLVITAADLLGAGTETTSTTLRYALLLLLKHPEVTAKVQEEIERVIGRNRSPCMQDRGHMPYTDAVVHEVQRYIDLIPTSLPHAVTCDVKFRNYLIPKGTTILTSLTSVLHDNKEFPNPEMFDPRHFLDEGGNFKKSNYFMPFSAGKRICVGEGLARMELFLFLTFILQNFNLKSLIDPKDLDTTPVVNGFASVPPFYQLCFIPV
Cytochrome P450 3A4 (Homo sapiens), sequence (P08684 whole entry, looked up): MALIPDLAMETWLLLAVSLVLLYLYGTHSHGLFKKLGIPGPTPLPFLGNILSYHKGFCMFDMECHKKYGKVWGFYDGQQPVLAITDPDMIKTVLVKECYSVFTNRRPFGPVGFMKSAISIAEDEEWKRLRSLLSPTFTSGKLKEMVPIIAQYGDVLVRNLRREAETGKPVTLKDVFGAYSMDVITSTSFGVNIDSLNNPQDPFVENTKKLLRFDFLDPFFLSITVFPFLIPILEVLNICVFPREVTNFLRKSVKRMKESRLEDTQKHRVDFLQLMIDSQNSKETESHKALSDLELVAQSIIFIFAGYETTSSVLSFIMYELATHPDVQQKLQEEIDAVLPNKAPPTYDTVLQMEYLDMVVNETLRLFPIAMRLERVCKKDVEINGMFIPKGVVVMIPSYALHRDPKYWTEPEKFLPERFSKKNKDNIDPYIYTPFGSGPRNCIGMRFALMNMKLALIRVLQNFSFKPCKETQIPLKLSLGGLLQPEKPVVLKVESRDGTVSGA
Cytochrome P450 2C9 (Homo sapiens), sequence (P11712 whole entry, looked up): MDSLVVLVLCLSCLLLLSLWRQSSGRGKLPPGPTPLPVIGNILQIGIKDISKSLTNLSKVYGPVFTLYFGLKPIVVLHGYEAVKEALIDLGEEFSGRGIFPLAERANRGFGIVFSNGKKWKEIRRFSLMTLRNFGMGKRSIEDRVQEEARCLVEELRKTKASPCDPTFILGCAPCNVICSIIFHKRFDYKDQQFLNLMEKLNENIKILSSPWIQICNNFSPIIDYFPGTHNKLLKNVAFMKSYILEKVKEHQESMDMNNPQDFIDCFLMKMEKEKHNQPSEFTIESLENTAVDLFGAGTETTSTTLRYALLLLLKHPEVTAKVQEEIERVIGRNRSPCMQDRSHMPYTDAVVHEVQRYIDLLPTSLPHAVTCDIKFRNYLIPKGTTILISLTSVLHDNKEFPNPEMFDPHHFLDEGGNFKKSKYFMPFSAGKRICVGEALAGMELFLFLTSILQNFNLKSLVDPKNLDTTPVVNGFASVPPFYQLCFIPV

In the case of `CCCCCCCCOCCC#N`, the Potency entry in test [1], in test [2], in test [3], in test [4] and in test [5] was “inactive” in each case.
Regarding `CC(=O)c1ccc2ccc3ccccc3c2c1`, the Potency entry in test [1] and in test [6] was “inactive” throughout. Besides, the Potency in test [2] was 22.3 µM (active); in test [3], 12.6 µM (active); in test [4], 1.12 µM (active); in test [5], 39.7 µM (active).
On to `CC(C)c1cc(C(C)C)cc(C(C)C)c1`, for which the Potency result in test [1], in test [2], in test [3], in test [4] and in test [5] was “inactive” each time.
Regarding `Cc1cc(N)no1`, the Potency in test [1] is 65.6 µM (active). In addition, the Potency result in test [2], in test [3], in test [6] and in test [5] was “inactive” throughout.
In the case of `O=c1[nH]c(=O)c2cn[nH]c2[nH]1`, the Potency entry in test [1], in test [2], in test [3], in test [4], in test [6] and in test [5] was “inactive” each time.
For the molecule `CCCCCCCCCCCBr`, the Potency result in test [1], in test [2], in test [3], in test [4], in test [6] and in test [5] was “inactive” in each case.
Take `CCCCCCCCC1CO1` (stereo unspecified): the Potency entry in test [1], in test [2], in test [3], in test [4], in test [6] and in test [5] was “inactive” each time.
Regarding `CCCCCCCCCCCCCCCCN(C)C`, the Potency in test [1] is 3.19 µM (active). Further, the activity change, negative = inhibition was -5.94% [at 10.5 µM] in test [2], -0.0403% [at 10.5 µM] in test [3], -22.3% [at 10.5 µM] in test [4] and -0.256% [at 10.5 µM] in test [5].
In the case of `C=COCCCCO`, the Potency result in test [1], in test [2], in test [6] and in test [5] was “inactive” each time.
`O=c1c(O)c(O)c1=O`: the Potency result in test [1], in test [2], in test [3], in test [6] and in test [5] was “inactive” in each case.
On to `CCCCc1ccc(Cl)cc1`, for which the Potency result in test [1], in test [2], in test [3], in test [6] and in test [5] was “inactive” throughout.
Consider `CCC(C)SSC(C)CC` (stereo unspecified), for which the Potency in test [1] is 31.7 µM (active). Also, the Potency result in test [2], in test [3] and in test [5] was “inactive” each time.
For `CCCCN1C(=O)c2ccccc2C1=O`, the Potency result in test [1], in test [6] and in test [5] was “inactive” throughout. In addition, the results for the Potency in test [2] and in test [4] were 20.7 µM (active) and 2.61 µM (active), respectively.
For the molecule `CCCCNCC`, the Potency entry in test [1], in test [6] and in test [5] was “inactive” in each case. Moreover, the Potency in test [2] was 27.2 µM (active); in test [4], 19.3 µM (active).
On to `Nc1nc(Cl)cc(Cl)n1`, for which the Potency entry in test [1], in test [2], in test [3] and in test [5] was “inactive” in each case.
